Compounds with a hit are over-represented: about 9.5% of the library has one in this group of screens.
SARS PLP yeast – inhibitors of SARS-CoV papain-like protease in yeast. S. cerevisiae expressing SARS-CoV PLpro, growth rescue. Potency, µM (doses to about 32.9 µM), inactives show at the highest dose activity, positive = growth rescue, usual class: activators. 330,000 compounds, 0.19% hits; note: 0% is about no effect; nearly all actives have a fitted effect of over 55% in size
Pf growth 48h – inhibits P. falciparum growth in the first generation, 48 h. AID 504832. 310,000 compounds, 5.9% hits. Potency, µM (top dose mostly 28.7 µM), inactives show top-dose activity change, negative = inhibition, most hits filed as inhibitors. P. falciparum luciferase growth in erythrocytes, 48 h; active = well fitted inhibition curve with a large enough effect; inconclusive = small, poorly fitted or top-dose-only effect, or another doubt; inactive = no such curve, though single readings can be large or run the other way; note: % is set by controls: 0 for no effect and ±100 for the full control effect
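First compound was added to culture medium, then infected red cells at 0.1% parasitemia and 2% hematocrit (final). After incubation at 37 C under 5% CO2, luciferase detection reagent was dispensed and light output recorded.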
NS1 inh – blocks influenza NS1 protein function; Potency, µM (titrated, usually from 46.1 µM), without a hit: at the highest dose activity, positive = more growth; 270,000 compounds, 0.4% hits; note: actives are rising curves; nearly all actives have a fitted effect of over 50% in size
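OD600 was taken as the measure of yeast growth restored by compound in an NS1-expressing S. cerevisiae strain. Cells had been washed out of glucose medium and diluted 1:100 into galactose -URA medium, pH 6.0.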
RE007 growth inh – less growth of the S. pombe RE007 Vpr strain; Potency, µM (titrated, usually from 92.2 µM), without a hit: at the top dose activity change, negative = less growth, usual class: inhibitors; S. pombe RE007 Vpr strain, BacTiter-Glo ATP luminescence, 24 h; 360,000 compounds, 0.21% hits; active = well fitted falling curve with a large enough effect; inconclusive = small, poorly fitted or top-dose-only effect; inactive = no such curve, though single readings can be large or run the other way; note: % is set by controls: 0 for no effect and ±100 for the full control effect; nearly all actives have a fitted effect of over 50% in size
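Fission yeast RE007 carrying one integrated HIV-1 vpr copy, seeded at OD 0.01 in PMG+AL medium with 23 nL pinned compound. Grown 24 h at 30 degrees; viability read by BacTiter-Glo luminescence after 5 min.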
Pf growth 96h – inhibits malaria parasite growth, 96 h; P. falciparum luciferase reporter growth, 96 h; Potency, µM (highest dose often 28.7 µM), inactives show at the top dose activity change, negative = inhibition, usual class: inhibitors; 320,000 compounds, 6.9% hits; AID 504834; active = well fitted inhibition curve with a large enough effect; inconclusive = small, poorly fitted or top-dose-only effect, or another doubt; inactive = no such curve, though single readings can be large or run the other way; note: % is set by controls: 0 for no effect and ±100 for the full control effect
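Luminescence readout: decreased luciferase signal marks inhibited growth of reporter-expressing P. falciparum in infected red cells (2% hematocrit, 0.05% parasitemia final), exposed to compound two generations (96 h, 37 C, 5% CO2).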
* = called active by the depositor; ? = inconclusive; · = not tested or not shown; [ ] = dose if it differs, or a comment. Unless noted, calls come from the whole dose curve. Potency is the fitted concentration of half-maximal effect.

SMILES	SARS PLP yeast	Pf growth 48h	NS1 inh	RE007 growth inh	Pf growth 96h
NS(=O)(=O)c1ccc(N=Nc2c(=O)[nH]n3c(=O)c4c([nH]c23)CCCC4)cc1	0.1%	?	-1.6%	1.1%	2.33µM*
O=C(CCc1nnc2ccc(NCc3ccccc3)nn12)NC1CCCCC1	2.3%	7.7%	13.6%	-13.6%	11.7µM*
COc1ccc(/C=N/n2c(-c3n[nH]c4c3CCC4)n[nH]c2=S)cc1OC	1.6%	-24.9%	?	11.5%	-12.0%
CC(C)(C)n1cccc1/C=C1\C(=O)NC(=O)N(c2ccccc2)C1=O	7.9%	-6.6%	0.1%	-6.1%	10.4µM*
COc1ccc(NC(=O)CSc2nnc(-c3ccco3)n2C)cc1	5.6%	-19.3%	-3.7%	9.9%	6.57µM*
Cc1onc(-c2ccccc2Cl)c1-c1nc(-c2ccncc2)no1	-23.4%	·	-0.6%	-11.7%	11.7µM*
Cc1ccc(NC(=O)c2ccccc2O)cc1	-85.4%	-6.9%	-81.2%	31.6µM*	-89.3%
CC(C)(C)c1ccc(-c2nc3[nH]c(=O)cc(NC(=O)c4ccco4)n3n2)cc1	-2.2%	10.4µM*	12.8%	0.0%	4.15µM*
Cc1cc(N2CCCC2=O)cc(C)c1S(=O)(=O)NCCOc1ccc(C(C)(C)C)cc1	-9.5%	13.1µM*	23.7%	11.9%	?
C[C@@H](CSC(=N)N)C(N)=O	·	·	0.0%	·	·
Cc1ccccc1C(=O)N1CCN(c2ccc([N+](=O)[O-])c(NCc3cccnc3)c2)CC1	5.6%	?	-3.1%	16.9%	257.0%
O=C(NCCN1CCOCC1)c1cnn2c(-c3ccccc3)cc(-c3ccccc3)nc12	-3.5%	?	7.5%	-5.9%	10.4µM*
NS(=O)(=O)c1ccc(NC(=O)CN2CCN(S(=O)(=O)c3ccc(F)cc3)CC2)cc1	0.2%	-11.0%	1.6%	4.3%	-24.1%
COc1ccccc1OS(=O)(=O)c1ccc(NC(C)=O)cc1	-0.9%	8.7%	0.3%	2.1%	32.4%
CCOC(=O)c1c(C)[nH]c(C(=O)OCC(=O)NCCc2ccc(OCC)c(OCC)c2)c1C	5.5%	13.1µM*	·	-5.1%	?
O=C(CSc1nc2ccccc2c(=O)n1CCCN1CCOCC1)NC12CC3CC(CC(C3)C1)C2	0.1%	10.4µM*	·	-14.5%	?
O=C(Nc1ccccc1)N(CCCN1CCOCC1)Cc1cc2cc3c(cc2[nH]c1=O)OCCO3	19.7%	13.1µM*	-8.4%	-15.2%	-19.9%
COc1ccc(NC(=S)NCCc2ccccc2OC)c(OC)c1	-2.0%	?	-9.4%	-2.7%	·
O=C(CCCCCN1C(=O)[C@@H]2Cc3ccccc3CN2C1=O)NCCc1ccccc1	-2.5%	?	-19.4%	16.8%	?
COc1ccccc1N(C)S(=O)(=O)c1ccc(C)c(C(=O)NCc2ccccn2)c1	1.6%	10.4µM*	·	-19.8%	?
COc1ccc2c(c1)OC(c1ccccc1)(C(F)(F)F)NC2=O (stereo not drawn)	-4.5%	2.94µM*	-5.9%	-6.5%	?
CC(=O)c1ccc(NC(=O)CN2CCN(S(=O)(=O)c3ccc4ccccc4c3)CC2)cc1	-2.9%	?	·	-2.6%	-18.7%
CCOC(=O)Cc1csc(NC(=O)c2cccc(OC)c2)n1	-2.9%	10.0%	-7.1%	-26.8%	12.8%
CC(C)CNC(=O)c1ccccc1Oc1ccccc1	4.9%	·	5.3%	3.6%	14.7µM*
CC(C)(CO)NCc1ccccc1OCC(=O)Nc1ccccc1	-0.6%	4.0%	-5.5%	9.2%	·
SMILES	SARS PLP yeast	Pf growth 48h	NS1 inh	RE007 growth inh	Pf growth 96h
CCn1c(O)c(N=NC(=O)c2ccc(CSc3nncn3C)cc2)c2ccccc21	16.9%	10.4µM*	0.5%	·	11.7µM*
Cc1ccc(N=C2NC(=O)c3cc([N+](=O)[O-])ccc32)cc1	-13.3%	-4.7%	5.8%	2.1%	4.15µM*
O=C(CCCc1ccccc1)Nc1ccc2c(c1)OCCO2	-0.5%	126.1%	-4.5%	15.1%	1.6%
CCOC(=O)C1CN(S(=O)(=O)c2ccc(C)cc2)CCN1S(=O)(=O)c1ccc(C)cc1 (stereo not drawn)	-1.2%	?	-61.1%	13.8%	14.7µM*
Cc1cccn2c(=O)c3cc(C(=O)NCCc4ccccc4)c(=N)n(CC4CCCO4)c3nc12 (stereo not drawn)	10.2%	2.33µM*	-1.8%	4.0%	29.1%
COc1ccc(-n2c(SCC#N)nnc2-c2ccc(NS(=O)(=O)c3ccc(C)cc3)cc2)cc1	4.6%	·	7.9%	9.6%	14.0%
O=C(NCc1ccccc1)c1ccccc1	·	·	·	-9.5%	·
CS(=O)(=O)N(CC(=O)Nc1ccccc1Sc1ccccc1)c1cccc(Br)c1	?	13.1µM*	22.8%	2.1%	?
C/C(=N\NC(=O)c1cccc(Cl)c1)c1cccc(NC(=O)c2ccco2)c1	-6.9%	?	-11.9%	-9.0%	11.7µM*
CN(Cc1cn(Cc2ccc(F)cc2)nn1)C1CN(Cc2cn(Cc3ccc(F)cc3)nn2)S(=O)(=O)C1 (stereo not drawn)	·	·	·	-7.6%	·
Cc1ccc(C2C(C=Nc3c(C)n(C)n(-c4ccccc4)c3=O)=C(c3ccccc3)Oc3ccccc32)cc1 (stereo not drawn)	-10.7%	8.28µM*	-0.4%	1.9%	4.15µM*
Cc1oc2c(CN3CCOCC3)c(O)ccc2c(=O)c1-c1ccc(Br)cc1	3.9%	4.15µM*	-6.9%	-9.6%	13.1µM*
CCn1cc(C(=O)O)c(=O)c2cc(S(=O)(=O)N3CCCCCC3)ccc21	-2.1%	18.6%	-14.7%	-8.6%	?
Cc1ccc(C(=O)O)cc1NC(=O)CSc1ncnc2sc3c(c12)CCC3	-0.6%	-2.9%	5.3%	2.5%	13.0%
Cc1ccc(S(=O)(=O)N2CCOCC2)cc1C(=O)NC1CCSc2ccccc21 (stereo not drawn)	0.7%	-19.4%	-13.2%	-4.4%	1.6%
CCOc1ccc(S(=O)(=O)N2CCN(C(=O)c3ccncc3)CC2)cc1	1.2%	-1.7%	5.8%	6.1%	8.7%
Cc1cccc(C)c1NC(=O)COC(=O)c1cc[n+]([O-])cc1	-6.3%	8.2%	·	-0.3%	14.3%
O=C(NCCc1ccccc1Cl)C1CCC(=O)N(CC2CCCCC2)C1 (stereo not drawn)	-1.7%	-9.2%	-17.7%	-3.9%	13.1µM*
Cc1ccccc1NC(=S)Nc1cccc2cnccc12	-19.8%	5.22µM*	·	-16.2%	9.28µM*
CCOC(=O)CNC(=O)CSc1ncnc2c1cnn2-c1ccc(C)cc1	-0.3%	15.4%	0.6%	20.1%	8.28µM*
COc1ccccc1NC(=O)COc1ccc(C(=O)NCc2ccccc2)cc1OC	-3.9%	13.1µM*	·	10.2%	?
COc1ccc(-n2c(C)cc(C(=O)CSc3nnc(-c4ccoc4C)n3C)c2C)cc1	-4.6%	9.28µM*	-38.8%	15.0%	·
COc1cc(CC(NC(C)=O)C(=O)NC2CCN(C(=O)Nc3ccccc3C)CC2)cc(OC)c1 (stereo not drawn)	-0.9%	13.8%	-5.4%	0.0%	1.65µM*
O=C(Nc1cc(S(=O)(=O)N2CCOCC2)ccc1N1CCCCC1)c1ccccc1	3.3%	?	·	10.3%	4.65µM*
Cc1ccc(C2=NN(C(=O)CN3CCN(C4CCS(=O)(=O)C4)CC3)C(c3ccco3)C2)cc1 (stereo not drawn)	-1.6%	-25.6%	·	1.5%	0.5%
CCOC1=C2[C@H](c3ccccc3)N(S(=O)(=O)c3ccc(C)cc3)[C@H](C(C)C)[C@H]2n2c(=O)n(-c3ccccc3)c(=O)n2C1	·	·	·	-5.8%	·
